# Experimental data reported in PubChem BioAssay (EPA / NIEHS).
# Results filed as inconclusive are left out. Activity calls are given as the source filed them. How the source made its calls, unless noted: active means hit-call score of the fitted dose curve at least 0.9, where 1 is the maximum; inconclusive means response in the unintended direction; inactive means score below 0.9.
# Assays:
# [1] = biological target: Peroxisome proliferator-activated receptor gamma (Homo sapiens) (UniProt P37231); test: ATG_hPPARg_XSP2: Attagene TRANS-FACTORIAL Multi-Species (XSP2) HepG2 Assay for human Peroxisome Proliferator-activated Receptor gamma (PPARg) (AID 2283829);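 further: actives raise reporter mRNA above DMSO so AC50 reflects PPARg activation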
# Chain of Peroxisome proliferator-activated receptor gamma (Homo sapiens) (P37231 whole entry, looked up, the tested form may be a part): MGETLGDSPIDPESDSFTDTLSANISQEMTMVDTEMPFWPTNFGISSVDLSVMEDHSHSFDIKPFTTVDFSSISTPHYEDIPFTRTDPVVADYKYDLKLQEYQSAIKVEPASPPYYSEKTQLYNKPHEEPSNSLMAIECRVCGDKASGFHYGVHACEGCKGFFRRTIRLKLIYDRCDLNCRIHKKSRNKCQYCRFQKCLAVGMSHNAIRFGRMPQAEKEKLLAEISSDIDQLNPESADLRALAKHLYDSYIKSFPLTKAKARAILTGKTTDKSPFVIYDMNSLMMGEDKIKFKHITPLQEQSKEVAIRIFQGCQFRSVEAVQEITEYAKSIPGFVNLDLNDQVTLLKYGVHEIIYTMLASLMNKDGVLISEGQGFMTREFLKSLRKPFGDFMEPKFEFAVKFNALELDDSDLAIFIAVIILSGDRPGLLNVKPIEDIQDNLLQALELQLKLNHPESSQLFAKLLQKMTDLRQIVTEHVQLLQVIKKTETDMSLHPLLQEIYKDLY
# In short: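 HepG2 cells transiently transfected with GAL4-UAS reporter units driven by chimeric NR-Gal4 proteins; androgen receptor stimulated with 3 nM 6-alpha-fluorotestosterone and 1.5 nM norgestrel. After 24 h, reporter mRNA quantified by RT-PCR and capillary electrophoresis versus DMSO.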
# [2] = biological target: Nuclear receptor subfamily 1 group I member 2 (Mus musculus) (UniProt O54915); test: ATG_mPXR_XSP2: Attagene TRANS-FACTORIAL Multi-Species (XSP1) HepG2 Assay for mouse Pregnane X Receptor (PXR) (AID 2283831)
# Chain of Nuclear receptor subfamily 1 group I member 2 (Mus musculus) (O54915 whole entry, looked up, the tested form may be a part): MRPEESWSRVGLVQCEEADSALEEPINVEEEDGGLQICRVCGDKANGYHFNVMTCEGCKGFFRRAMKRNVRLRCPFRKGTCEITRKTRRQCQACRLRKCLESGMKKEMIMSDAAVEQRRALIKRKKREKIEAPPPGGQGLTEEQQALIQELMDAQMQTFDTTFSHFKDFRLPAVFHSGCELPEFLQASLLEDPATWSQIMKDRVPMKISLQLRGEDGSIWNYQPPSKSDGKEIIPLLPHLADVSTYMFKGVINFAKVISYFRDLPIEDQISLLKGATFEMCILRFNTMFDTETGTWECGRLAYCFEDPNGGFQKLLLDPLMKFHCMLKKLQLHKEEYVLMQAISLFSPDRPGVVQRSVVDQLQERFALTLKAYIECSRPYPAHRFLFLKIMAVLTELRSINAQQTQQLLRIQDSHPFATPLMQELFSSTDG
# In short: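 HepG2 cells transiently transfected with GAL4-UAS reporter units expressing chimeric NR-Gal4 proteins; 24 h compound exposure. Reporter mRNA quantified by RT-PCR and capillary electrophoresis fluorescence; gain of signal fitted against DMSO.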
# [3] = system: zebrafish Peroxisome Proliferator-activated Receptor gamma (PPARg), gene 557037; test: ATG_zfPPARg_XSP2: Attagene TRANS-FACTORIAL Multi-Species (XSP2) HepG2 Assay for zebrafish Peroxisome Proliferator-activated Receptor gamma (PPARg) (AID 2283833);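 further: reporter mRNA from a zebrafish PPARg GAL4 chimera measured by RT-PCR and capillary electrophoresis; actives increase reporter signal over DMSO so AC50 reflects activation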
# In short: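 HepG2 cells transiently transfected with multiplexed GAL4-UAS reporter units expressing chimeric NR-Gal4 receptors, dosed 24 h. Reporter mRNA quantified by RT-PCR, fluorescent labelling, HpaI digestion and capillary electrophoresis; gain of signal fitted against DMSO.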
# [4] = system: turtle Thyroid Hormone Receptor, alpha (TRa), gene 101949057; test: ATG_trTRa_XSP2: Attagene TRANS-FACTORIAL Multi-Species (XSP1) HepG2 Assay for turtle Thyroid Hormone Receptor, alpha (TRa) (AID 2283834);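 further: hits raise reporter mRNA over the DMSO baseline so AC50 marks activators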
# In short: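 HepG2 cells transiently transfected with GAL4-UAS reporter units for chimeric turtle TRa-Gal4; mRNA measured 24 h after dosing by RT-PCR and capillary electrophoresis fluorescence, gain of signal fitted against DMSO.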
# [5] = ATG_M_61_XSP2: Attagene TRANS-FACTORIAL Multi-Species (XSP2) HepG2 Assay for M61 Transcription Factor (Internal Marker) (AID 2283835; active means hit-call score of the fitted dose curve at least 0.9, where 1 is the maximum; inactive means score below 0.9;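 further: active means a rise in signal above the DMSO baseline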)
# In short: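 Internal background marker, read as RT-PCR/capillary-electrophoresis reporter mRNA 24 h post-dose in transiently transfected HepG2 cells. Androgen receptor stimulated with 3 nM 6-alpha-fluorotestosterone plus 1.5 nM norgestrel; gain of signal versus DMSO analysed.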
# [6] = biological target: zebrafish Thyroid Hormone Receptor beta (TRb), thrb (gene 30607) (UniProt Q9PVE4); test: ATG_zfTRb_XSP2: Attagene TRANS-FACTORIAL Multi-Species (XSP1) HepG2 Assay for zebrafish Thyroid Hormone Receptor beta (TRb) (AID 2283836)
# Chain of zebrafish Thyroid Hormone Receptor beta (TRb), thrb (gene 30607) (Q9PVE4 whole entry, looked up): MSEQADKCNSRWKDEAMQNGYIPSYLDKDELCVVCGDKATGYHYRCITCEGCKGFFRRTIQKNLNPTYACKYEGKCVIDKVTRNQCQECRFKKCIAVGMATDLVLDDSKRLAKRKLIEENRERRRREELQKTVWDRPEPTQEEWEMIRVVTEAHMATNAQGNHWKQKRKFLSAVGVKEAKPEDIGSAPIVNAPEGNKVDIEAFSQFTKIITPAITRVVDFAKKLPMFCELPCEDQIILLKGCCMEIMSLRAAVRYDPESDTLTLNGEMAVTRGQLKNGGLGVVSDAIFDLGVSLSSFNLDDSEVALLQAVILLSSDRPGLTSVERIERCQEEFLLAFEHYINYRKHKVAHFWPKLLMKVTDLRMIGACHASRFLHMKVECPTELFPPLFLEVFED
# In short: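 Reporter transcripts were measured by RT-PCR with fluorescent primer extension and capillary electrophoresis, 24 h after chemical dosing of transiently transfected HepG2 cells. Activity was scored as upward signal versus DMSO baseline.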
# [7] = biological target: frog Thyroid hormone Receptor alpha (TRa), thra-a (gene 397942) (UniProt P15204); test: ATG_frTRa_XSP2: Attagene TRANS-FACTORIAL Multi-Species (XSP2) HepG2 Assay for frog Thyroid hormone Receptor alpha (TRa) (AID 2283839);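 on AC50: AC50 reflects induction of frog TRa-driven reporter mRNA above DMSO baseline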
# Chain of frog Thyroid hormone Receptor alpha (TRa), thra-a (gene 397942) (P15204 whole entry, looked up, the tested form may be a part): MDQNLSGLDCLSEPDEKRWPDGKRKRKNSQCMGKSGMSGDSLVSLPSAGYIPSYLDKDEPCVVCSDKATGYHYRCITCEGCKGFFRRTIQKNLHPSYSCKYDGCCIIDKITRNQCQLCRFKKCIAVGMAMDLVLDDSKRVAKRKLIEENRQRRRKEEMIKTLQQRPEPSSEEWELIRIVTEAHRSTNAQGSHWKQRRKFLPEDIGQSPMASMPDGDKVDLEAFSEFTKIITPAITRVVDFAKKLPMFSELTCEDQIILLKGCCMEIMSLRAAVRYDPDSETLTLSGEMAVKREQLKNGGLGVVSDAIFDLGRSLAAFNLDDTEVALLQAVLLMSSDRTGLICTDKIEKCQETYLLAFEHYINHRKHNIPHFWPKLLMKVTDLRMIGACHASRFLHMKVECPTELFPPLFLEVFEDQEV
# In short: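 HepG2 transiently transfected with multiplexed GAL4-UAS reporters driven by frog TRa-Gal4 chimeras; 24 h chemical exposure. Reporter mRNA quantified by RT-PCR, FAM labelling, HpaI digestion and capillary electrophoresis; gain of signal versus DMSO.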
# [8] = biological target: human Thyroid hormone Receptor beta (TRb), THRB (gene 7068) (UniProt P10828); test: ATG_hTRb_XSP2: Attagene TRANS-FACTORIAL Multi-Species (XSP2) HepG2 Assay for human Thyroid hormone Receptor beta (TRb) (AID 2283840);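 further: actives raise reporter mRNA so potency reflects agonist-like gain of signal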
# Chain of human Thyroid hormone Receptor beta (TRb), THRB (gene 7068) (P10828 whole entry, looked up, the tested form may be a part): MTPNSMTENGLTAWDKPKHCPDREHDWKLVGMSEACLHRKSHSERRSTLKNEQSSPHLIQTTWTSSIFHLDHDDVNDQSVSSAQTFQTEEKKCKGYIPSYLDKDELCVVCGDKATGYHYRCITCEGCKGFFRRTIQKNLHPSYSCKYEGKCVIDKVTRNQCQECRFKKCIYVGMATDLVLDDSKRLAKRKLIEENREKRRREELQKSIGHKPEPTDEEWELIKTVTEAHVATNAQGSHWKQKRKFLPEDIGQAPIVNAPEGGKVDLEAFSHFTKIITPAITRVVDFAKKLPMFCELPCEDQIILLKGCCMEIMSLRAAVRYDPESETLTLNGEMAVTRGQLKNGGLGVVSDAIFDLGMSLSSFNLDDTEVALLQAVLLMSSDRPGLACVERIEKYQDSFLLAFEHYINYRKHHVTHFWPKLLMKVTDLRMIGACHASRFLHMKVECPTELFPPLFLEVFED
# In short: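 HepG2 transiently transfected with a multi-species panel including a human TRb–Gal4 chimera driving Gal4-UAS reporters; medium contained 3 nM 6-alpha-fluorotestosterone and 1.5 nM norgestrel. 24 h dosing; RT-PCR/capillary electrophoresis readout; positive-direction fit vs DMSO.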
# [9] = system: Sodium/Iodide Symporter (NIS), SLC5A5 (gene 6528); test: CPHEA_Stoker_NIS_Inhibition_RAIU: CPHEA's Radioactive Iodide Uptake (RAIU) Assay for Sodium/Iodide Symporter (NIS) Inhibition, Stoker and Laws Labs (AID 2283841)
# In short: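 Iodide uptake through human NIS is measured in an engineered HEK293T line. Cells take up 125I (329pM final) for 2 hours at room temperature alongside chemicals at 0.001–100uM. Retained radioactivity is counted, and the signal is expressed against DMSO controls.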
# [10] = biological target: PGR (gene 5241) (UniProt P06401); test: TOX21_PR_BLA_Followup_Antagonist_ratio: Tox21 HEK293 Progesterone Receptor (PR) Antagonism Beta-lactamase Follow-Up Assay, Ratio (AID 2283934)
# Chain of PGR (gene 5241) (P06401 whole entry, looked up, the tested form may be a part): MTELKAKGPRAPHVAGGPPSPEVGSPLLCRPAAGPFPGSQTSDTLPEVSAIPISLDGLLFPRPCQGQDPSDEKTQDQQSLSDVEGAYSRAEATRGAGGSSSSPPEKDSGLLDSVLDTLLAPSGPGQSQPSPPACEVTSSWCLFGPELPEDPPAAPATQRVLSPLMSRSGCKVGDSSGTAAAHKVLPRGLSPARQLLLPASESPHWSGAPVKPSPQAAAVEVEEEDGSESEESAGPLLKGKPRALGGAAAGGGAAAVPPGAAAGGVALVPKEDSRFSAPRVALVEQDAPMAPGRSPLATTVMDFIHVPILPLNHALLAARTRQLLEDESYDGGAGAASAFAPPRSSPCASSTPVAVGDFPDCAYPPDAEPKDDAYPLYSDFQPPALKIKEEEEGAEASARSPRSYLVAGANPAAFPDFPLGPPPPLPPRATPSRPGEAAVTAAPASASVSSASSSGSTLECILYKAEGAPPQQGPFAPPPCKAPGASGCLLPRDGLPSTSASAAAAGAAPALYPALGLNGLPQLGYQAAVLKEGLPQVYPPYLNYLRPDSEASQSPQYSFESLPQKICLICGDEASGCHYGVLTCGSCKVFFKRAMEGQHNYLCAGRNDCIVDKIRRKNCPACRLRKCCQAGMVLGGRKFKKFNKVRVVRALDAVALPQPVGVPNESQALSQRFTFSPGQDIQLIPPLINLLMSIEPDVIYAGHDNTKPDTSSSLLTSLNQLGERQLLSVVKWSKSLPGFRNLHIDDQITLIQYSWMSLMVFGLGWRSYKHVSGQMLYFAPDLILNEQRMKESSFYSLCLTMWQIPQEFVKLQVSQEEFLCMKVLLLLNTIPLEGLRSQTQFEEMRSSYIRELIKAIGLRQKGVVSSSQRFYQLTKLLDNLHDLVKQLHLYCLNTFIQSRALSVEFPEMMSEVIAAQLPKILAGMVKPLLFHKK
# In short: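 Read-out: blue/green beta-lactamase FRET ratio (cleaved ch2 over uncleaved ch1), fitted relative to DMSO baseline. Cells: PR-UAS-bla HEK293T, GAL4-UAS reporter, stimulated with 1 nM R5020 final; 16 hr compound exposure, 37C.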
# [11] = CEETOX_H295R_11DCORT_noMTC: CeeTox H295R High-throughput Steroidogenesis Assay for 11-Deoxycortisol (11DCORT), maximum tolerated concentration (MTC) filtered results only (AID 2283911; active means hit-call score of the fitted dose curve at least 0.9, where 1 is the maximum; inactive means score below 0.9); details: actives raise or lower the signal
# In short: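 H295R cells were prestimulated 48 h with 10 uM forskolin, then exposed 48 h to chemical (0.1% DMSO final). 11-Deoxycortisol in the medium was measured by MTBE extraction and HPLC-MS/MS, with bidirectional fitting versus DMSO and no MTC filtering of concentrations.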
# [12] = CEETOX_H295R_OHPREG_noMTC: CeeTox H295R High-throughput Steroidogenesis Assay for OH-Pregnenolone (OHPREG), maximum tolerated concentration (MTC) filtered results only (AID 2283912; active means hit-call score of the fitted dose curve at least 0.9, where 1 is the maximum; inactive means score below 0.9); details: actives raise or lower the signal
# In short: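 Medium 17alpha-hydroxypregnenolone quantified by reverse-phase HPLC-MS/MS after 48 h chemical exposure of forskolin-prestimulated (10 uM, 48 h) H295R, 0.1% DMSO final. Fitting bidirectional relative to DMSO; no maximum-tolerated-concentration filtering applied.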
# [13] = CEETOX_H295R_OHPROG_noMTC: CeeTox H295R High-throughput Steroidogenesis Assay for OH-Progesterone (OHPROG), maximum tolerated concentration (MTC) filtered results only (AID 2283914; active means hit-call score of the fitted dose curve at least 0.9, where 1 is the maximum; inactive means score below 0.9); details: actives raise or lower the signal
# In short: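 After 48 h forskolin (10 uM) prestimulation, H295R adrenal cells received test chemical in 0.1% DMSO for 48 h. Medium 17alpha-hydroxyprogesterone was MTBE-extracted and measured by HPLC-MS/MS; gain or loss relative to DMSO, no MTT-based MTC filtering.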
# [14] = CEETOX_H295R_CORTISOL_noMTC: CeeTox H295R High-throughput Steroidogenesis Assay for Cortisol, maximum tolerated concentration (MTC) filtered results only (AID 2283916; active means hit-call score of the fitted dose curve at least 0.9, where 1 is the maximum; inactive means score below 0.9); details: actives raise or lower the signal
# In short: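 Cortisol secretion measured by LC-MS/MS after 48 h chemical treatment (final 0.1% DMSO) of forskolin-primed (10 uM, 48 h) H295R cells; gain or loss fitted relative to DMSO, without maximum-tolerated-concentration filtering.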
# [15] = CEETOX_H295R_CORTIC_noMTC: CeeTox H295R High-throughput Steroidogenesis Assay for Corticosterone (CORTIC), maximum tolerated concentration (MTC) filtered results only (AID 2283917; active means hit-call score of the fitted dose curve at least 0.9, where 1 is the maximum; inactive means score below 0.9); details: actives raise or lower the signal
# In short: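 Human adrenal H295R cells were prestimulated 48 h with 10 uM forskolin, then exposed 48 h to chemical in 0.1% DMSO. Medium corticosterone was MTBE-extracted and quantified by HPLC-MS/MS; bidirectional fits versus DMSO, concentrations not MTC-filtered.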
# [16] = CEETOX_H295R_DOC_noMTC: CeeTox H295R High-throughput Steroidogenesis Assay for DOC, maximum tolerated concentration (MTC) filtered results only (AID 2283918; active means hit-call score of the fitted dose curve at least 0.9, where 1 is the maximum; inactive means score below 0.9); details: actives raise or lower the signal
# In short: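 11-Deoxycorticosterone secreted by human adrenal H295R cells quantified by HPLC-MS/MS after 48 h chemical exposure (0.1% DMSO), following 48 h 10 uM forskolin prestimulation. Concentrations not filtered by MTT-derived MTC; bidirectional fitting.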
# [17] = CEETOX_H295R_ESTRADIOL_noMTC: CeeTox H295R High-throughput Steroidogenesis Assay for Estradiol, maximum tolerated concentration (MTC) filtered results only (AID 2283919; active means hit-call score of the fitted dose curve at least 0.9, where 1 is the maximum; inactive means score below 0.9); details: actives raise or lower the signal
# In short: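 Readout: dansyl-derivatized estradiol quantified by LC-MS/MS in medium from H295R cells dosed 48 h (0.1% DMSO) following 48 h forskolin (10 uM) prestimulation. Gain or loss of signal fitted against DMSO; no MTC filtering applied.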
# [18] = CEETOX_H295R_PROG_noMTC: CeeTox H295R High-throughput Steroidogenesis Assay for Progesterone (PROG), maximum tolerated concentration (MTC) filtered results only (AID 2283920; active means hit-call score of the fitted dose curve at least 0.9, where 1 is the maximum; inactive means score below 0.9); details: actives raise or lower the signal
# In short: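 Progesterone secreted into medium was measured by HPLC-MS/MS after MTBE extraction, following 48 h chemical exposure (0.1% DMSO) of forskolin-prestimulated (10 uM, 48 h) H295R adrenal cells. Gain or loss fitted against DMSO; no MTC filtering.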
# [19] = CEETOX_H295R_ESTRONE_noMTC: CeeTox H295R High-throughput Steroidogenesis Assay for Estrone, maximum tolerated concentration (MTC) filtered results only (AID 2283921; active means hit-call score of the fitted dose curve at least 0.9, where 1 is the maximum; inactive means score below 0.9); details: actives raise or lower the signal
# In short: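 Estrone in spent medium, quantified by tandem MS following dansyl chloride derivatization, after 48 h chemical exposure (0.1% DMSO) of forskolin-prestimulated (10 uM, 48 h) H295R cells; concentrations not MTC-filtered, bidirectional fit against DMSO.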
structure (smiles),measurement,setting,value
COC(=O)N(OC)c1ccccc1COc1ccn(-c2ccc(Cl)cc2)n1,AC50,[1],1.15 µM (active)
same,AC50,[2],2.7 µM (active)
same,outcome,[3],inactive
same,outcome,[4],inactive
same,outcome,[5],inactive
same,outcome,[6],inactive
same,outcome,[7],inactive
same,outcome,[8],inactive
same,outcome,[9],inactive
same,AC50,[10],7.24 µM (active)
OC(c1ccc(Cl)cc1)(c1cncnc1)c1ccccc1Cl (stereo unspecified),AC50,[1],100 µM (active)
same,AC50,[2],4.78 µM (active)
same,AC50,[3],45.8 µM (active)
same,outcome,[4],inactive
same,outcome,[5],inactive
same,outcome,[6],inactive
same,outcome,[9],inactive
same,AC50,[11],36.7 µM (active)
same,AC50,[12],1.29 µM (active)
same,AC50,[13],31.1 µM (active)
same,AC50,[14],2.57 µM (active)
same,AC50,[15],0.203 µM (active)
same,AC50,[16],11.4 µM (active)
same,AC50,[17],9.94 µM (active)
same,AC50,[18],2.67 µM (active)
same,AC50,[19],13.9 µM (active)
CCOP(=S)(OCC)SCn1c(=O)oc2cc(Cl)ccc21,AC50,[1],27.9 µM (active)
same,AC50,[2],0.0321 µM (active)
same,outcome,[3],inactive
same,outcome,[4],inactive
same,outcome,[5],inactive
same,outcome,[6],inactive
same,outcome,[7],inactive
same,outcome,[8],inactive
same,AC50,[9],34.5 µM (active)
same,AC50,[10],24.9 µM (active)
CC(C)(C)c1ccc(CSc2cnn(C(C)(C)C)c(=O)c2Cl)cc1,AC50,[1],1.3 µM (active)
same,AC50,[2],0.834 µM (active)
same,outcome,[3],inactive
same,AC50,[4],0.0534 µM (active)
same,outcome,[5],inactive
same,outcome,[6],inactive
same,AC50,[7],0.0151 µM (active)
same,outcome,[9],inactive
CCCN(CCC)c1c([N+](=O)[O-])cc(S(N)(=O)=O)cc1[N+](=O)[O-],outcome,[1],inactive
same,outcome,[3],inactive
same,outcome,[5],inactive
same,outcome,[6],inactive
same,outcome,[8],inactive
same,outcome,[9],inactive
CCON=C(CC)C1=C(O)CC(c2c(C)cc(C)cc2C)CC1=O (stereo unspecified),outcome,[9],inactive
